PubChem BioAssay
The source made the active and inactive calls.

Columns and labels:
Albumin (Bos taurus) = Albumin (Bos taurus) (UniProt P02769); assay: bovine serum albumin binders on microarray, profiling panel, artefact control for SMM control protein annotation, biochemical, small-molecule microarray, Alexa647 label, 635/667 nm fluorescence (AID 1118); conditions: BSA-A647 binding, fluorescence 635 nm, higher = more signal;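 further: score merges 667 nm emission intensity and signal-to-noise per printed compound spot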
Chain of Albumin (Bos taurus) (P02769 whole entry, looked up): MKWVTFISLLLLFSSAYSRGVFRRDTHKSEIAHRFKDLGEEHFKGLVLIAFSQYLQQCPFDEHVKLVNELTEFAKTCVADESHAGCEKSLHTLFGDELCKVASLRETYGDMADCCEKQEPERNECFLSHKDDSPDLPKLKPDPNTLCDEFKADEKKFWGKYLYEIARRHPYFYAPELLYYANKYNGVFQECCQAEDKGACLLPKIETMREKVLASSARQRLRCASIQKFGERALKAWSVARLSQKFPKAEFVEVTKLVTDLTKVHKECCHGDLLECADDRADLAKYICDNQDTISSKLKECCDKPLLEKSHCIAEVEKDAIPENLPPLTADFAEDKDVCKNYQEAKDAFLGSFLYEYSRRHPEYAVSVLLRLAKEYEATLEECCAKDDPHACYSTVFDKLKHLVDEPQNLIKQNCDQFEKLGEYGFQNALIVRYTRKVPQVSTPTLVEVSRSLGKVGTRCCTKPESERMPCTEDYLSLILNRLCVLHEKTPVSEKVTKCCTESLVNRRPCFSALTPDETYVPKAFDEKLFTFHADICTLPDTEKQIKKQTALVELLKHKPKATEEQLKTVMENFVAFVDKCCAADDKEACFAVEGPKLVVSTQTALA

[1] = small-molecule microarray binders of probe aXIP, primary screen, biochemical, NeuroSMM set, 635/667 nm fluorescence (AID 1119); conditions: higher = more signal, called active from +8 up or from −8 down;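 further: probe is the protein aXip251-270 applied at 1 µg/mL to compound-printed slides; binding of probe to printed compounds measured as 667 nm fluorescence plus signal to noise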
[2] = small-molecule binders of probe aNOTCH3, primary screen, biochemical, small-molecule microarray, 635/667 nm fluorescence (AID 1120); conditions: higher = more signal;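 further: probe is a biotin-tagged antibody raised against NOTCH3 rather than NOTCH3 protein; score merges spot fluorescence near 667 nm with spot signal to noise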
[3] = small-molecule binders of probe aNOTCH2, primary screen, biochemical, small-molecule microarray, 635/667 nm fluorescence (AID 1121); conditions: higher = more signal;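 further: score merges feature fluorescence read at 667 nm with its signal to noise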
[4] = target: Carbonic anhydrase 2 (Homo sapiens) (UniProt P00918); assay: CAII small-molecule binders, profiling panel, biochemical, small-molecule microarray, Alexa647-labelled CAII (AID 1122); conditions: CAII-A647 binding fluorescence, higher = more signal
[5] = COS7 lysate on small-molecule microarray, probe aHis, 635 nm (AID 1123); conditions: COS7 cell lysate, fluorescence, higher = more signal;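 further: z-score combines 667nm fluorescence intensity with signal-to-noise per printed compound spot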
[6] = compound binding in COS7 lysate, probe aLAP1, primary screen, cell lysate, small-molecule microarray (AID 1124); conditions: probe aLAP1, fluorescence, higher = more signal;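 further: lysate comes from COS7 cells expressing LAP1 and is applied at 0.3 µg/mL; score merges spot fluorescence near 667 nm with signal-to-noise over triplicate slides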
Sam68 (KHDRBS1) = assay: Sam68 small-molecule binders, primary screen, biochemical, small-molecule microarray, 635 nm fluorescence (AID 1125); conditions: small-molecule microarray binding, higher = more signal;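 further: score merges 667 nm channel intensity with signal to noise over triplicate slides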
[7] = test system: Chordin-like protein 2 (CHRDL2); assay: CHRDL2 small-molecule binders, primary screen, biochemical, small-molecule microarray, 635 nm fluorescence (AID 1126); conditions: small-molecule microarray binding, fluorescence 635 nm; higher = more signal;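 further: printed compound slides probed with Chrdl2 protein at 4 µg/mL for 1 h at 4 C; score merges 667 nm emission intensity with signal to noise over three replicate slides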
[8] = target: Concanavalin-A (Canavalia ensiformis) (UniProt P02866); assay: ConA small-molecule binders, primary screen, artefact control for SMM control protein annotation, biochemical, small-molecule microarray, Alexa647 label, 635 nm (AID 1127); conditions: ConA-A647 binding fluorescence, higher = more signal;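 further: z combines 667 nm emission intensity with signal-to-noise across three replicate slides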
Chain of Concanavalin-A (Canavalia ensiformis) (P02866 whole entry, looked up): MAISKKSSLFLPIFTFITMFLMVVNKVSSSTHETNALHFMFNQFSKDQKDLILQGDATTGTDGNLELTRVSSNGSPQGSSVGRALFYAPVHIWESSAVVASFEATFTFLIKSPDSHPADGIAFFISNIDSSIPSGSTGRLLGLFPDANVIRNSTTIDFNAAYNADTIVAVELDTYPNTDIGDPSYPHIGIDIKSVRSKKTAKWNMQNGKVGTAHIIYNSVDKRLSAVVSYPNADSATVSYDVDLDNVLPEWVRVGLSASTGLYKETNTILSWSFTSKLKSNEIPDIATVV

Row | Compound | composite z-score (Albumin (Bos taurus)) | composite Z-score [1] | composite z-score [2] | composite z-score [3] | composite z-score [4] | composite z-score [5] | composite z-score [6] | composite z-score (Sam68 (KHDRBS1)) | composite z-score [7] | composite z-score [8]
1 | Cc1ccc(S[C@]2(C(=O)NCC(C)C)CC(=O)N(Cc3ccccc3)[C@@H]2c2ccc(CO)cc2I)cc1 | 0.256 | 0.552 (inactive) | 0.0301 | -0.125 | 0.633 | 1.21 | 0.888 | 1.18 | 0.718 | 0.939
2 | COc1ccc(C(O)C2C=CC3C(=O)NC(=O)C3N2Nc2ccccn2)cc1OCc1ccccc1 (stereo not given) | 0.68 | 0.0296 (inactive) | 0.089 | -0.0308 | 0.855 | 1.76 | 0.759 | -0.255 | 0.0961 | 0.212
3 | C=C(CCCC)/C(=C/C[C@H](OC(C)=O)c1ccc(CO)o1)c1cnc2ccccc2c1 | 0.475 | -1.16 (inactive) | 0.0282 | -0.14 | 0.73 | 0.612 | -0.193 | 1.05 | 0.968 | 0.931
4 | COc1ccc(CCNC(=O)[C@@]2(c3ccc([N+](=O)[O-])cc3)CC(=O)N(CC34CC5CC(CC(C5)C3)C4)[C@@H]2c2ccc(CO)cc2)cc1 | -0.191 | 0.22 (inactive) | 0.0494 | -0.0617 | 0.18 | 1.11 | -0.291 | 1.09 | 0.647 | 1.12
5 | CO[C@H]1O[C@H](CO)[C@@H](OC(=O)Nc2ccc3c(c2)OCO3)[C@H](OC(=O)Nc2ccccc2)[C@H]1OC(=O)Nc1ccccc1 | -0.21 | 0.118 (inactive) | 0.0773 | -0.102 | 0.406 | 2.04 | 0.637 | 1.19 | 0.261 | 0.143
6 | C=CC[C@@]1(C(=O)NCC(O)CO)N=C(c2ccc(OCCCO)cc2)O[C@@H]1c1ccccc1N=[N+]=[N-] (stereo not given in full) | 1.04 | 0.338 (inactive) | 0.266 | 0.0007 | 0.778 | 3.7 | 1.02 | 0.931 | -0.982 | 0.97
7 | CS(=O)(=O)CCOC(=O)C1=CC(CCCO)=CC(c2cccs2)N(Cc2cc3c(cc2Br)OCO3)C=C1C(=O)OCCS(C)(=O)=O (stereo not given) | 0.974 | 1.05 (inactive) | 0.183 | -0.0149 | 0.337 | 1.64 | 0.817 | 1.3 | 0.164 | 0.986
8 | CN1C(=O)C2C(C1=O)C1C=C(CCCO)C2C(c2cccs2)N1C (stereo not given) | 0.565 | 0.654 (inactive) | -0.154 | -0.231 | 0.779 | 0.138 | 1.62 | -0.27 | -0.0999 | -0.774
9 | CN(C)C(=O)[C@]1(CCC(=O)OC(C)(C)C)N=C(c2ccc(OCCCO)cc2)O[C@@H]1c1ccccc1N=[N+]=[N-] | 0.934 | 0.155 (inactive) | 0.374 | -0.0985 | 0.719 | 3.15 | 0.964 | 1.31 | -0.516 | 0.858
10 | O=C1[C@]2(CO)C=C(Br)[C@@H](C[C@@H]2c2ccccc2)[C@@]12CO2 | -0.102 | 0.689 (inactive) | -0.0763 | -0.16 | 0.129 | -0.307 | -0.139 | -0.566 | 0.0616 | 0.195
11 | COC(=O)c1ccc(C(O)C2C=CC3C(=O)N(c4ccccc4)C(=O)C3N2Nc2ccc(C#N)cc2)o1 (stereo not given) | 0.887 | -0.336 (inactive) | 0.0282 | -0.0878 | 0.436 | 2.85 | 0.387 | 0.735 | 0.0997 | 0.635
12 | COC(=O)[C@@]1(Cc2ccccc2N=[N+]=[N-])COC(c2ccc(OCCCO)cc2)=N1 | -0.261 | 1.07 (inactive) | -0.0546 | -0.112 | 0.573 | 1.99 | 0.753 | 0.994 | -0.473 | 1.08
13 | COCCOC(=O)N1C(=O)[C@@]2(c3ccccc31)[C@H](C(=O)NC[C@H](O)c1ccccc1)[C@H]1C(=O)O[C@H](c3ccccc3)[C@H](c3ccccc3)N1[C@@H]2c1ccc(OCCO)cc1 | 0.605 | -0.404 (inactive) | 0.267 | -0.0959 | 0.492 | 1.53 | -0.0994 | 1.3 | 1.22 | 1.12
14 | CC(C)(C)OC(=O)CC[C@@]1(C(=O)NCCN2CCOCC2)N=C(c2ccc(OCCCO)cc2)O[C@@H]1c1ccccc1 | 1.03 | -0.548 (inactive) | 0.209 | 0.0129 | 0.539 | 1.46 | 0.275 | 1.3 | -0.0233 | 1.17
15 | C=CC(COC(C)=O)NS(=O)(=O)c1ccc(Br)cc1 (stereo not given) | -0.68 | 0.0518 (inactive) | -0.0337 | -0.133 | -0.0235 | -0.01 | 0.0423 | 0.591 | 0.912 | 0.682
16 | CCOC(=O)C1=CCC(c2ccc(C#N)cc2)N(S(=O)(=O)c2ccc(C)cc2)C1 (stereo not given) | 0.886 | 0.356 (inactive) | 0.1 | 0.188 | 0.695 | 1.63 | 1.18 | 1.3 | -0.1 | 1.14
17 | COC(=O)[C@]1(Cc2ccccc2N=[N+]=[N-])N=C(c2ccc(OCCCO)cc2)O[C@@H]1c1ccccc1N=[N+]=[N-] | 0.308 | -0.47 (inactive) | -0.0976 | -0.148 | 0.595 | 0.794 | 0.405 | -0.255 | -0.153 | 0.725
18 | O=C1OCCC=C[C@H]2OC34C=CCN(Cc5ccccc5)C(=O)[C@H]3N(CCCCCCO)C(=O)[C@@H]4C12 (stereo not given in full) | -0.0045 | 0.0421 (inactive) | -0.241 | -0.171 | 0.898 | 1.2 | 0.0054 | 0.409 | -1.02 | -0.745
19 | CN1CCC(CCCO)=CC1c1ccc(CN2CCCC2)cc1 (stereo not given) | -0.225 | -0.554 (inactive) | 0.29 | 0.0088 | 0.665 | 1.46 | 0.714 | 1.32 | 1.5 | 0.776
20 | COc1ccc(C#Cc2ccc3c(c2)[C@]2(C(=O)N3)[C@H](C(=O)NC[C@H](O)c3ccccc3)[C@H]3C(=O)O[C@H](c4ccccc4)[C@H](c4ccccc4)N3[C@@H]2c2ccc(OCCO)cc2)cc1 | 0.265 | 0.53 (inactive) | 0.196 | -0.125 | 0.357 | 1.97 | 0.635 | 1.33 | 0.473 | 1.17
21 | COC(=O)[C@@]1(Cc2ccccc2)[C@H]2c3cc(C(=O)N4CCCC4)n(Cc4ccc(C)o4)c3C[C@H]2CN1C(=O)c1ccccc1 | 0.905 | -0.56 (inactive) | 0.415 | 0.0263 | 0.787 | 0.597 | 0.487 | 0.17 | -0.589 | -0.289
22 | C=CCC(OC(C)=O)[C@@H]1[C@@H](N(Cc2cc3ccccc3o2)C(=O)c2ccc(C)cc2)c2cc(OCCCO)ccc2N1C(=O)c1ccc2ccccc2c1 (stereo not given in full) | 0.767 | 0.698 (inactive) | 0.0259 | -0.101 | 0.0486 | 0.605 | -0.069 | -0.0437 | 0.157 | -0.309
23 | O=C(CS)NCCCCCCNC(=O)[C@@H]1C[C@@H]2C(=O)N3CCC[C@H]3C(=O)N2[C@@H]1c1ccc(O)cc1 | -0.766 | 3.04 (inactive) | -0.273 | -0.116 | 0.645 | 2.88 | 0.827 | 0.5 | 0.361 | 0.443
24 | CCOc1cc(C(O)C2C=CC3C(=O)N(c4ccccc4)C(=O)C3N2Nc2ccc([N+](=O)[O-])cc2)ccc1O (stereo not given) | 0.839 | -0.014 (inactive) | 0.0488 | -0.0666 | 0.865 | 1.78 | 0.502 | 0.874 | -0.136 | 0.548
25 | O=C1O[C@H](c2ccccc2)[C@H](c2ccccc2)N2[C@H]1[C@@H](C(=O)O)[C@]1(C(=O)Nc3ccc(C#CC4=CCCCC4)cc31)[C@H]2c1ccc(OCCO)cc1 | 0.638 | 0.0759 (inactive) | 0.133 | -0.0523 | 0.537 | 2.01 | 1.48 | 1.29 | 0.494 | 1.18
26 | O=C(NCc1ccccc1)[C@]1(CCS(=O)(=O)c2ccccc2)N=C(c2ccc(OCCCO)cc2)O[C@@H]1c1ccccc1 | 0.714 | 0.235 (inactive) | 0.296 | -0.048 | 0.555 | 0.751 | 0.379 | 1.31 | 0.205 | 1.08
27 | COc1ccc(NN2C(C(O)c3ccc(OC)c(OCc4ccccc4)c3)C=CC3C(=O)N(C4CCCCC4)C(=O)C32)cc1 (stereo not given) | 0.976 | 0.745 (inactive) | 0.252 | -0.122 | 0.274 | 2.52 | 0.0516 | 1.24 | 0.275 | 1.11
28 | CCC(CC)C(O)C1C=CC2C(=O)N(c3ccccc3)C(=O)C2N1Nc1ccc(C#N)cc1 (stereo not given) | 1.09 | 0.35 (inactive) | 0.628 | 0.241 | 0.729 | 2.61 | -0.266 | 1.3 | 0.158 | 1.23
29 | O=C1OCCC=C[C@H]2OC34C=CCN(Cc5ccccc5)C(=O)[C@H]3N(CCCCCO)C(=O)[C@@H]4C12 (stereo not given in full) | 0.863 | 0.452 (inactive) | -0.28 | -0.173 | 0.763 | 2.1 | 0.743 | 0.954 | -1.32 | -0.262
30 | O=C1C=CC(=O)[C@@H]2CC(COc3ccccc3)=C3[C@@H](CCc4ccccc4)OB(O)C[C@@H]3[C@H]12 | -0.182 | 0.155 (inactive) | -0.0647 | -0.219 | -0.0292 | 0.113 | -0.17 | 0.359 | 0.299 | 0.238
